HEK293 tox: kills HEK 293 cells; HEK 293 viability, ATP luminescence (CellTiter-Glo), 48-72 h; Potency, µM (highest dose often 115 µM), for the others: at the top dose activity change, negative = cytotoxicity, most hits filed as inhibitors; 94,000 tested, 6.6% active; AID 1345083; also: nearly all actives have a fitted effect of over 60% in size
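Cytotoxicity was scored by loss of ATP-coupled luminescence (CellTiter-Glo) in HEK 293 cells. Compound treatment ran 48 or 72 hr at 37 degree Celsius, 5% CO2, 95% humidity.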
NPR1 antag: antagonists of human natriuretic peptide receptor Npr1; HEK293 hNpr1 GloSensor cGMP, ANP-stimulated luminescence; Potency, µM (doses to about 46.3 µM), inactives show at the highest dose activity change, negative = inhibition, most hits filed as inhibitors; 76,000 tested, 1.6% active; AID 1347048; calls by dose curve; also: nearly all actives have a fitted effect of over 60% in size
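HEK293 cells stably expressing human Npr1 and cGMP GloSensor pGS-40F, loaded 2 h with 2% GloSensor reagent, given compound 30 min at room temperature. Luminescence read before and 20 min after 0.1 nM hNppA.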
3T3 cytotox: kills NIH 3T3 cells; 94,000 tested, 4.3% active; Potency, µM (doses to about 96.7 µM), inactives show at the top dose activity change, negative = cytotoxicity, most hits filed as inhibitors; NIH 3T3 viability, CellTiter-Glo ATP luminescence, 48-72 h; also: nearly all actives have a fitted effect of over 55% in size
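Luminescent ATP readout (CellTiter-Glo, 10 min RT) after 48 or 72 hr compound exposure of NIH 3T3 cells seeded at 400 cells/well in 1536-well format; quantitative HTS.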
FLuc inh: inhibitors of firefly (Photinus pyralis) luciferase; P08659; purified P. pyralis luciferase, luminescence, biochemical; Potency, µM (doses to about 115 µM), actives largely listed as inhibitors; 76,000 tested, 2.5% active; AID 1347043; also: nearly all actives have a fitted effect of over 65% in size
Target sequence (P08659 whole entry, looked up): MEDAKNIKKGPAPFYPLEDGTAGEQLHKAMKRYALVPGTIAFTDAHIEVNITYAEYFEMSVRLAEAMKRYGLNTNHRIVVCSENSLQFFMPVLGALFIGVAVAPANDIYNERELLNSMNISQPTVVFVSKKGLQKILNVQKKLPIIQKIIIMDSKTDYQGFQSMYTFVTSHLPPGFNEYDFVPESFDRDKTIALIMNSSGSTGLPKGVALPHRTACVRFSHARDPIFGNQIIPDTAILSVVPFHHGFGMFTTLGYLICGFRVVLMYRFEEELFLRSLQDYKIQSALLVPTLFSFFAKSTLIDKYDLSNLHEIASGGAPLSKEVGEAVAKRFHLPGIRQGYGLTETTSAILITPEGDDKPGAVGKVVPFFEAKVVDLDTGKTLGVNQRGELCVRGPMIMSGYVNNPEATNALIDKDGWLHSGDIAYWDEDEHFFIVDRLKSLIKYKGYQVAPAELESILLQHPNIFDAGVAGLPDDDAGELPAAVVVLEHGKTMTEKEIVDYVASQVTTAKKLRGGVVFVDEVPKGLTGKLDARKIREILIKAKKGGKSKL
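Luminescence read by CCD imaging after purified firefly luciferase (10nM final) was added to substrate buffer holding 10uM D-luciferin and 10uM ATP, pH 7.5, pre-dosed with compound.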
* marks the source's active call; other numbers are inactive results; i = inactive; ? = inconclusive; . = not tested or not shown; ! = a repeat was not active; [ ] = dose if it differs, or a comment. The list is not random: actives were taken first. Their share in the collection is about 11%. Unless noted, calls follow the shape of the dose curve; as a rule, active = well fitted curve in the direction sought with a large enough effect; inconclusive = small, poorly fitted or top-dose-only effect, or another doubt; inactive = no such curve, though single readings can be large; an effect the other way counts as inactive or inconclusive. % is scaled to controls: 0 for no effect and ±100 for the full control effect; potency is read from the fitted curve at half-maximal effect.

SMILES	HEK293 tox	NPR1 antag	3T3 cytotox	FLuc inh
CC(C)CN1C(=O)CO[C@H](c2ccc(NC(=O)c3ccccc3)cc2)[C@H]1CO	100µM*	-24.1%[70.6 µM]	?	i
O=C(COc1ccccc1)NC1CCN(c2cc(-c3ccccc3)[nH]n2)CC1	?	-30.2%	?	i
Cc1ccccc1CN1Cc2nc(-c3cnn(Cc4ccccc4)c3)ccc2OCC1=O	35.5µM*	?	22.4µM*	i
COc1ccccc1CN1CCc2nc(C(=O)Nc3nc(C)cs3)oc2CC1	?	-11.5%[70.6 µM]	?	25.1µM*
CCN1C(=O)C2CC3(CCN(Cc4ccc5cc[nH]c5c4)CC3)CN2C1=O (stereo not given)	?	-1.4%	-4.0%	i
CCNC(=O)N[C@H]1C[C@@H](c2nc(-c3ccc(OC(F)(F)F)cc3)no2)N(C)C1	?	-21.5%[70.6 µM]	-12.9%[174 µM]	?
CC(=O)Nc1ccc(CN2CCC3(CC2)COc2ccccc2C(=O)N3)cc1	?	-3.0%	2.8%	i
CCc1nc2c(c(-c3ccc(O)cc3)n1)CCN(Cc1cccc(C(F)(F)F)c1)CC2	44.7µM*	?	39.8µM*	i
Cc1ccc(-c2cc3c(=O)n(CCNC(=O)C4CCCCC4)ccn3n2)cc1C	-1.3%	-5.2%	0.3%	0.631µM*
COc1ccccc1-c1cc(C(=O)NCc2cccc(Cl)c2)nn2cccc12	44.7µM*	.	?	.
COc1ccc(Nc2ccnc(N3CCCC(C(=O)NCCc4ccccc4F)C3)n2)cc1 (stereo not given)	22.4µM*	.	?	.
Cc1cccc(-c2cccc(CN3CCC(NC(=O)c4ccc(C(F)(F)F)cc4)CC3)c2)c1	-22.5%	.	-11.4%	.
COc1cccc(Nc2cc3c(cn2)NCCN(Cc2ccccc2)C3)c1	89.1µM*	-21.2%[70.6 µM]	?	i
O=C(Nc1ccccc1)Nc1ccc([C@H]2OCC(=O)N(Cc3ccccc3)[C@@H]2CO)cc1	70.8µM*	-17.2%[70.6 µM]	89.1µM*	?
COc1ccccc1CCC(=O)N1CCCN(c2cc(-c3ccc(Cl)cc3)[nH]n2)CC1	?	-26.3%	35.5µM*	i
O=C(c1ccc2c(c1)OCO2)N1CCC2(CC1)COc1ccccc1CN2	-29.7%	0.0%	-6.9%	i
O=C(Cc1ccc(F)cc1)NC1CN(c2ccnc3ccnn23)C1	-27.3%[172 µM]	.	-29.5%[138 µM]	.
Cc1nn(-c2ccc(C(F)(F)F)cc2)c(C)c1[C@@H]1C=C[C@@H](NC(=O)c2ccc(N(C)C)cc2)C1	?	-14.2%	?	?
COc1cccc(N2CCN(C(=O)c3noc(-c4ccc(C)cc4)n3)CC2)c1	?	-7.7%	-19.9%	20µM*
CC(=O)N1CCC(Cc2noc(-c3ccccc3)n2)C1 (stereo not given)	?	4.4%	-12.6%	i
Cc1noc([C@@H]2CC(F)(F)CN2C(=O)c2cc(C)oc2C)n1	-7.7%	5.2%	-4.4%	i
CNC(=O)c1cc(C2CC2)nc2onc(C3CCN(C(=O)c4ccccc4C)C3)c12 (stereo not given)	-19.5%	.	-24.2%	.
COC(=O)[C@@H]1Cc2c([nH]c3ccccc23)[C@H]2C[C@@H](NCCCn3ccnc3)C[C@@H](c3ccc(Cl)c(F)c3)N21	28.2µM*	0.3%	25.1µM*	i
COc1ccc(CN2CC(Oc3ccc(F)c(C)c3)C2)cc1	89.1µM*	-4.7%[70.6 µM]	?	i
COc1ccc(-c2cc(N3CCCC(NC(=O)c4ccc5cc[nH]c5c4)C3)n[nH]2)cc1 (stereo not given)	?	?	?	11.2µM*
SMILES	HEK293 tox	NPR1 antag	3T3 cytotox	FLuc inh
O=C1CC2(CCN(C(=O)C3CCN(C(=O)C4CCCC4)CC3)CC2)Oc2ccccc2N1	?	.	-0.8%	.
COCC(=O)NC1CCN(C(=O)c2ccc(-c3ccccc3OC)cc2)CC1	-29.1%	.	?	.
O[C@@H]1C[C@@H](c2nc(-c3ccncc3)no2)N(Cc2ccc(F)cc2)C1	-5.5%[172 µM]	-2.8%[70.6 µM]	-21.6%[174 µM]	i
CN1Cc2c(cc(N3CCOCC3)nc2-c2cccc(N[S+](C)(=O)[O-])c2)C1=O	?	6.8%[70.6 µM]	14.1µM*	i
CC1(c2ccccc2)N(Cc2ccccc2)C(=O)OC12CCN(Cc1cccc(O)c1)CC2 (stereo not given)	?	-14.9%	?	i
CC(C)(C)C(=O)N1CCCN(c2ccc3nnc(C4CC4)n3n2)CC1	-27.1%	.	-27.6%	.
O=C1[C@@H]2C[C@@H](CN2Cc2cnc3ccccc3c2)Oc2ccccc2N1Cc1ccccc1	50.1µM*	-19.4%	?	i
COc1ccccc1-c1ccc(CN2CCCC(c3nc4ccc(F)cc4c(=O)[nH]3)C2)cc1 (stereo not given)	35.5µM*!	?	39.8µM*!	i
CC(=O)Nc1cccc(-c2ncc3c(n2)OCCN(CC2CC2)C3=O)c1	-8.6%[172 µM]	0.0%[70.6 µM]	?	50.1µM*
O[C@H]1[C@H](NCc2ccc(-c3ccccc3)cc2)[C@H]2CO[C@H](O2)[C@@H]1Sc1ccccc1	39.8µM*	?	63.1µM*	i
CN(CC(=O)N1CCCn2nc(-c3cccc(C(F)(F)F)c3)cc2C1)S(=O)(=O)c1ccc2c(c1)oc(=O)n2C	31.6µM*	.	?	.
CN1C[C@@H](NC(=O)Nc2ccccc2)C[C@H]1c1nc(-c2ccc(F)cc2)no1	56.2µM*	?	?	i
O=C(CCc1cccnc1)N1CC(COc2ccccc2)C2(C1)CN(c1ccccc1)C2 (stereo not given)	89.1µM*	-0.8%[70.6 µM]	?	i
COc1cccc(CN2CC[C@H](c3nc4ccccc4[nH]3)C2)c1	?	2.5%[70.6 µM]	-17.9%[138 µM]	i
CCNC(=O)[C@@H]1C[C@H](NC(=O)CCc2ccccc2)CN1Cc1cnc[nH]1	3.3%	0.6%	i	i
COC(=O)c1ccc2nc(C[C@@H]3C[C@@H](C(C)C)[C@H](CNC4CCCCC4)C=C3C)[nH]c2c1	?	-9.2%	17.8µM*	i
N#Cc1ccc(C(=O)Nc2ccc([C@H]3OCC(=O)N(C4CCOCC4)[C@@H]3CO)cc2)cc1	-4.3%	0.0%	0.6%	i
NC(=O)c1cccc(CN2CCC3(Cc4ccccc4N(C(=O)C4CCCC4)C3)C2)c1 (stereo not given)	79.4µM*	.	-29.3%	.
COc1ccccc1Cn1c(=O)c(C(=O)NCc2cccc(Cl)c2)nc2cccnc21	-29.3%	.	?	.
COc1ccc(F)cc1-c1ccc(CN2CCC(NC(=O)c3ccc(NC(C)=O)cc3)C2)cc1 (stereo not given)	?	.	20µM*	.
CC(C)C1=NOC2(CCN(C(=O)c3ccccc3)C2)C1 (stereo not given)	-0.4%[172 µM]	.	i	.
COc1ccc(Nc2ccnc(N3CCC(N[S+](=O)([O-])c4cccs4)CC3)n2)cc1	25.1µM*	.	35.5µM*	.

Compound activity deposited in PubChem BioAssay by National Center for Advancing Translational Sciences (NCATS).
